Test results from the supplement of paper PMC13380429.

Legend:
[1] = system: Vero E6 infected with SARS-CoV-2; assay: morphology score (similarity to uninfected cells); higher = more like uninfected cells; conditions: 24 h
[2] = system: Vero E6 infected with SARS-CoV-2; assay: SARS-CoV-2 infection rate relative to infected DMSO; higher = more infection, active = 60 or less; conditions: 24 h

Row | Structure (SMILES) | morphology score [1] | SARS-CoV-2 infection rate [2]
1 | C[C@H](N[C@@H](CCc1ccccc1)C(=O)O)C(=O)N1Cc2ccccc2C[C@H]1C(=O)O [quinaprilat] (10 µM) | 0.0914 | 106% (inactive)
2 | O[C@H]([C@H](O)[C@@H]1CO1)[C@H]1CO1 [dianhydrogalactitol] (10 µM) | -0.0725 | 114% (inactive)
3 | CC(C)(CO)CCCCCCC(C)(C)CO [gemcadiol] (10 µM) | 0.124 | 98.5% (inactive)
4 | COCCOc1ccc2c(c1)ncn2-c1ccc2cccc(N3CCC(N)CC3)c2n1 (0.833333 µM) | -0.0191 | 106% (inactive)
5 | C[C@]12C=CC(=O)N[C@@H]1CC[C@@H]1[C@@H]2CC[C@]2(C)[C@@H](C(=O)Nc3cc(C(F)(F)F)ccc3C(F)(F)F)CC[C@@H]12 [dutasteride] (10 µM) | 0.111 | 111% (inactive)
6 | COc1ccc(CN2C(=O)C(=O)c3cc(OC(F)(F)F)ccc32)cc1 (0.833333 µM) | 0.0284 | 102% (inactive)
7 | COc1c(C)cnc(Cn2cc(C#CCC(C)(C)O)c3c(Cl)nc(N)nc32)c1C (10 µM) | 0.181 | 110% (inactive)
8 | C[S+]([O-])CCCCN=C=S (centres undefined) [sulforaphane] (10 µM) | 0.924 | 6.5% (active)
9 | O=C1NC(=O)c2c1c1c3ccccc3[nH]c1c1[nH]c3ccccc3c21 [arcyriaflavin-a] (10 µM) | 0.363 | 106% (inactive)
10 | O=C(NC1CCOCC1)c1ccc(-c2cc(-c3c[nH]nc3-c3ccccn3)ccn2)cc1 (10 µM) | -0.0411 | 114% (inactive)
11 | CC(COc1ccccc1)N(CCCl)Cc1ccccc1 (centres undefined) [phenoxybenzamine] (10 µM) | 0.146 | 106% (inactive)
12 | COc1cc(Nc2ncc3c(n2)-c2ccc(Cl)cc2C(c2c(F)cccc2OC)=NC3)ccc1C(=O)O [alisertib] (0.833333 µM) | 0.272 | 112% (inactive)
13 | CC12CC3CC(C)(C1)CC(N)(C3)C2 [memantine] (10 µM) | 0.0122 | 110% (inactive)
14 | O=Nc1ccc(O)c2ncccc12 (10 µM) | -0.131 | 108% (inactive)
15 | Nc1ccn([C@H]2C[C@H](O)[C@@H](CO)O2)c(=O)n1 [torcitabine] (10 µM) | -0.00729 | 108% (inactive)
16 | FC(F)(F)c1ccc(N2CCNCC2)nc1Cl (10 µM) | 0.273 | 89.5% (inactive)
17 | [N-]=[N+]=N[C@]1(CO)O[C@@H](n2ccc(N)nc2=O)[C@H](O)[C@@H]1O (10 µM) | 0.0194 | 109% (inactive)
18 | CN(C)CCCN1c2ccccc2Sc2ccc(Cl)cc21 [chlorpromazine] (0.833333 µM) | 0.071 | 98.5% (inactive)
19 | CN1CCN(C(c2ccccc2)c2ccccc2)CC1 [cyclizine] (10 µM) | -0.126 | 108% (inactive)
20 | CCO[C@@H](Cc1ccc(OCCn2c(C)ccc2-c2ccc(SC)cc2)cc1)C(=O)O [saroglitazar] (10 µM) | 0.336 | 92% (inactive)
21 | CC(C)NCC(O)c1ccc2ccccc2c1 (centres undefined) [pronethalol] (10 µM) | -0.0652 | 104% (inactive)
22 | CCC(=O)NC[C@H](Cc1ccc(OCCc2nc(-c3ccccc3)oc2C)cc1)N/C(C)=C\C(=O)c1ccc(C(F)(F)F)cc1 (10 µM) | -0.0333 | 110% (inactive)
23 | CC(=O)CC(=O)O [lithium-acetoacetate] (10 µM) | 0.0997 | 102% (inactive)
24 | c1ccc(CN2CCC3(CCc4ccccc43)CC2)cc1 (10 µM) | 0.228 | 80.5% (inactive)
25 | O=C1c2c(O)cccc2C([C@@H]2O[C@H](CO)[C@@H](O)[C@H](O)[C@H]2O)c2cc(CO)cc(O)c21 (some centres undefined) [aloin] (10 µM) | -0.243 | 116% (inactive)
26 | CCCC(=O)Nc1ncnc2c1ncn2[C@@H]1O[C@@H]2COP(=O)(O)O[C@H]2[C@H]1OC(=O)CCC [bucladesine] (10 µM) | 0.0459 | 104% (inactive)
27 | Cc1ccc(C(=O)Nc2ccc(S(=O)(=O)O)c3cc(S(=O)(=O)O)cc(S(=O)(=O)O)c23)cc1NC(=O)c1cccc(NC(=O)Nc2cccc(C(=O)Nc3cc(C(=O)Nc4ccc(S(=O)(=O)O)c5cc(S(=O)(=O)O)cc(S(=O)(=O)O)c45)ccc3C)c2)c1 [suramin] (10 µM) | 0.13 | 101% (inactive)
